In PubChem BioAssay AID1259343 (VanderVen Lab, College of Veterinary Medicine, Cornell …, 2017):
About 2,900 (47%) of roughly 6,200 compounds were called active. So high a share suggests a set chosen from earlier hits. The list shows a part of the results. Values without a mark were called inactive. Cut-off read from the data, not from the text of the source: active = inhibition above about 50%; inactive = the rest.

Assay: Mycobacterium tuberculosis growth inhibition, primary screen (AID 1259343)
Details: inhibition: at 10 µM, hits give high values; outcome: 10 uM
For `Cc1ccc(F)cc1NS(=O)(=O)c1cc(Cl)sc1Cl`, the inhibition was 94.1% (active). In the case of `Cc1ccc(C)c(N=Nc2c(C)[nH]c3ccccc23)c1`, the inhibition is reported as 81.8% (active). For `Cc1nc(NCCNC(=O)Nc2ccc(F)c(Cl)c2)cc(N2CCCC2)n1`, the inhibition was 58.8% (active). In the case of `O=S(=O)(Nc1nc2c(F)cc(F)cc2s1)c1ccc(F)cc1F`, the inhibition is reported as 73.8% (active). For `OCn1nc(-c2ccc(Cl)cc2Cl)oc1=S`, the inhibition was 75.9% (active). With `O=C(CCC1CCCC1)N1CCc2ccc(O)cc2CC1` the inhibition was 92.6% (active). With `O=C(O)c1ccc(Oc2cccc(Br)c2)cc1` the inhibition was 91.5% (active). In the case of `COc1ccccc1Nc1ncc([N+](=O)[O-])cc1[N+](=O)[O-]`, the inhibition is reported as 101% (active). In the case of `CCC(C)(C)C1CCC2(CC1)NCCc1c2[nH]c2ccccc12` (configuration not stated), the inhibition is reported as 0.19%. In the case of `S=c1[nH]cnc2sc3c(c12)CCCC3`, the inhibition is reported as 93.9% (active). For `CCOc1ccc(-n2c(C)cc(C(=O)COc3cccc(-n4cnnn4)c3)c2C)cc1`, the inhibition was 89.6% (active). With `O=C(CC1SC(=NCc2ccco2)NC1=O)Nc1ccc(OC(F)(F)F)cc1` (configuration not stated) the inhibition was 21.7%. In the case of `CC(C)CSc1n[nH]c(=S)s1`, the inhibition is reported as 100% (active). With `CC(C)(C)OC(=O)Nc1cc2ccccc2cc1C(=O)O` the inhibition was 79.6% (active). With `CC1CCC2(CC1)Oc1ccccc1C1CC(c3ccccc3)=NN12` (configuration not stated) the inhibition was 55.7% (active). In the case of `COc1ccc(N=C(c2cc([N+](=O)[O-])cc([N+](=O)[O-])c2)n2ccnc2)cc1`, the inhibition is reported as 92.1% (active). Work on `Fc1ccc(-n2cc(-c3ccnc(NCc4ccco4)n3)cn2)cc1` yielded an inhibition of 18.7%. For `CCc1cccc(NC(=O)Cn2nc3ccc(SC(C)C)nn3c2=O)c1`, the inhibition was 77.8% (active). For `Cc1nc(-n2nc(C3CC3)cc2NC(=O)c2ccccc2Cl)[nH]c(=O)c1C`, the inhibition was 80.4% (active). Work on `OCC1(Cc2ccccc2)CCCN(c2ccc(-c3ccccc3)nn2)C1` (configuration not stated) yielded an inhibition of 23.4%. In the case of `Clc1cc(Br)ccc1Oc1ncnc2sccc12`, the inhibition is reported as 70.4% (active). Compound `CC1CCCN(S(=O)(=O)NCc2ccccc2Cl)C1` (configuration not stated) has an inhibition of -12.8%. With `CC(C)c1csc(CN2CCC(C(=O)Nc3cccc(-c4ccco4)c3)CC2)n1` the inhibition was “inactive”. With `CC1CCN(C(=O)c2ccc(-c3ccc(F)c(F)c3)s2)CC1` the inhibition was 65.3% (active). For `CC(=O)CSc1nc(C)nc2sc3c(c12)CCCC3`, the inhibition was 10%. Compound `O=C(CN1CCc2ccccc2C1)Nc1nc(-c2cc3ccccc3o2)cs1` has an inhibition of 5.08%. In the case of `COc1ccccc1-c1c(C)nn2c(NC(C)c3ccccc3)cc(C)nc12` (configuration not stated), the inhibition is reported as 5.58%. With `Oc1ccc(N=Nc2nn[nH]n2)c(O)c1` the inhibition was 61.7% (active). For `CC1=NOC(C(=O)Nc2ccccc2OCCCc2ccccc2)C1` (configuration not stated), the inhibition was 55.6% (active). In the case of `Cc1cccc(C)c1-c1ccc(-c2nn[nH]n2)cc1`, the inhibition is reported as 70.6% (active). For `O=S(=O)(Nc1ccc(C(F)(F)F)cc1)c1cccc(Cl)c1`, the inhibition was 22.9%. For `Cc1cccc(-n2cc(CNCC3CCCO3)c(-c3cccc(F)c3)n2)c1` (configuration not stated), the inhibition was “inactive”. In the case of `COc1cccc(CN2N=NC3C(=O)N(c4ccc(OC)c(Cl)c4)C(=O)C32)c1` (configuration not stated), the inhibition is reported as 102% (active). `Cc1ccn2c(=O)nc(SCc3cccc(C(F)(F)F)c3)nc2c1` showed an inhibition of 2.92%. For `Cc1cc(Cl)ccc1Oc1ncccc1C#N`, the inhibition was 33.1%. With `Cc1cc(=O)[nH]c(-n2nc(C)cc2NC(=O)c2ccc(-c3ccccc3)cc2)n1` the inhibition was 100% (active). For `COc1ccc(-c2ccc(C(=O)NS(C)(=O)=O)c(F)c2)c(F)c1`, the inhibition was 55.6% (active). With `CN(Cc1nc(COc2ccccc2)no1)CC1CCOCC1` the inhibition was 29.5%. `CCN1CCc2c(sc(NC(=O)c3ccc([N+](=O)[O-])cc3)c2-c2nc3ccccc3s2)C1` showed an inhibition of 42.7%. With `CCc1c(C)nc(-n2nc(C)cc2NC(=O)c2ccccc2C(F)(F)F)[nH]c1=O` the inhibition was 101% (active). In the case of `CC(NC(=O)c1ccc(Cl)o1)c1ccc(C(F)(F)F)cc1` (configuration not stated), the inhibition is reported as 85.3% (active). For `O=S(=O)(Nc1ccc(F)c(F)c1)c1cc(Cl)ccc1Cl`, the inhibition was 95.3% (active). Work on `CC(C)(C)n1nc(C2CC2)cc1C(=O)NCC1Cc2ccccc2O1` (configuration not stated) yielded an inhibition of -7.17%. For `O=C(Nc1cccc2cnccc12)OCC(F)(F)F`, the inhibition was 72.3% (active). With `CC1COCCN1C(=O)NC(c1cc(F)ccc1F)C1CC1` (configuration not stated) the inhibition was -42.7%. `CCCc1nc(N2CC[C@@H](c3ccc4ccccc4c3)[C@H](O)C2)no1` gave an inhibition of 23%. In the case of `O=S(=O)(/C=C/c1ccccc1)Nc1ccc(Cl)cc1F`, the inhibition is reported as 81.5% (active). For `COC(=O)c1ccc(OCCCCOc2ccccc2OC)cc1`, the inhibition was 80.9% (active). With `OCc1ccc(Oc2ccc(Br)cc2)c(F)c1` the inhibition was 94.1% (active). `O=C(Nc1cccc(OCc2ccccn2)c1)C1CC1` gave an inhibition of 18.7%. Work on `CC(C(=O)Nc1cccc(Cl)c1)N(C)Cc1cccs1` (configuration not stated) yielded an inhibition of 5%. For `O=C1CCCC2=C1C(c1ccncc1)NC(=O)N2Cc1ccccc1` (configuration not stated), the inhibition was 85.2% (active). Work on `Cc1ccc(NC(=O)NC2CCC(C)CC2)cc1-n1cnnn1` (configuration not stated) yielded an inhibition of -21.7%. For `C1=CC(c2ccc(C=NNc3ccccn3)s2)CC1` (configuration not stated), the inhibition was -47.3%. In the case of `COc1ccc(OCCNc2ccccc2-c2nn[nH]n2)cc1`, the inhibition is reported as 22.1%. For `CC(O)CN1CCN(C(=O)c2cc(Cl)c(Cl)n2C)CC1` (configuration not stated), the inhibition was -16.4%. Compound `COc1cccc(-c2ccccc2NC(=O)C2CCN(Cc3cnc(C)nc3)CC2)c1` has an inhibition of 33%. With `COc1cc(Oc2ccccc2)ccc1N` the inhibition was 23.5%. For `O=C(Cc1cccs1)Nc1ncc(Cc2ccc(F)c(F)c2)s1`, the inhibition was 44.8%. For `CC(C)(C)C(=O)NC(=S)NCc1ccccc1`, the inhibition was 87% (active). Work on `COc1ccc(-c2ccc(=O)n(Cc3ccccc3C)n2)cc1` yielded an inhibition of 27.4%. For `CCC1CCCCN1S(=O)(=O)c1ccc(C(=O)Nc2nnc(CSC)o2)cc1` (configuration not stated), the inhibition was 99.6% (active). In the case of `CCS(=O)(=O)Oc1ccc(CN(C(=O)c2cccc([N+](=O)[O-])c2)C(C)C)cc1`, the inhibition is reported as -14.5%. With `Cn1c(CCC(=O)Nc2ccc(F)cc2F)nc(=O)c2ccccc21` the inhibition was 72.3% (active). In the case of `Cn1c(SC2CCCc3ccccc32)nnc1-c1ccco1` (configuration not stated), the inhibition is reported as 27.9%. With `CCOC(=O)CN1C(=O)CSC1=CC#N` the inhibition was 26.1%. For `CN(CC1CCCCO1)C(=O)c1cc(COc2cncc(Cl)c2)on1` (configuration not stated), the inhibition was 95.4% (active). Work on `CCOc1ccc(-c2ccc(=O)n(Cc3ccccc3)n2)cc1` yielded an inhibition of 41.1%. Work on `O=C(NC1CCCC1)c1ccc(Br)o1` yielded an inhibition of -20.8%. With `CCc1[nH]n(-c2ccc(Cl)c(Cl)c2)c(=O)c1C1=C(N(C)C2CCCCC2)C(=O)N(c2ccccc2F)C1=O` the inhibition was 65.4% (active). With `O=C(NCCC12CC3CC(CC(C3)C1)C2)c1ccc2c(=O)n3c(nc2c1)CCCCC3` the inhibition was 67% (active). In the case of `CCn1nnc2c(N3CCC(Cc4ccccc4)CC3)ncnc21`, the inhibition is reported as 75.6% (active). For `Cc1ccc(Cn2nnc3c(SCC(=O)OCc4ccccc4)ncnc32)cc1`, the inhibition was 84.7% (active). Work on `CC(NC(=O)c1cc(Br)ccc1O)c1ccccc1` (configuration not stated) yielded an inhibition of 17.3%. For `Cc1cc2ncn(Cc3ccc(C(C)C)cc3)c2cc1C`, the inhibition was -9.75%. With `CC(=O)O[C@H]1CC[C@@]2(C)C(=CC[C@@H]3[C@H]2CC[C@]2(C)C(c4cccnc4)=CC[C@@H]32)C1` the inhibition was 27.2%. For `Cc1ccc(N2C(=O)N(CCOc3cccc(Br)c3)C(=O)C2C)cc1` (configuration not stated), the inhibition was 27.6%. With `N#Cc1c(NC(=O)CC2(CC(=O)O)CCCC2)sc2c1CCCC2` the inhibition was “inactive”. In the case of `Cc1ccc(C)c(Oc2cc(-n3ncc(Cl)c(Cl)c3=O)nc(C)n2)c1`, the inhibition is reported as 101% (active). For `COc1ccc2cc(-c3[nH]ncc3CNC(C)Cc3cccs3)ccc2c1` (configuration not stated), the inhibition was 50.1% (active). `CCOC(=O)CNC(=O)CSc1ncnc2c1nnn2Cc1ccc(F)cc1` gave an inhibition of -15.9%. For `Cc1csc(NC(=O)C(C)Oc2cccc(Cl)c2)n1` (configuration not stated), the inhibition was 81.2% (active). In the case of `COC(=O)c1ccc(CSc2n[nH]c(=S)s2)o1`, the inhibition is reported as “inactive”. In the case of `CC(NC(=O)CN1CCCCC1)c1ccc(F)cc1F` (configuration not stated), the inhibition is reported as 51.7% (active). With `CCc1ccc(C(O)c2ncc(-c3cccc(C)c3)[nH]2)cc1` (configuration not stated) the inhibition was 56.7% (active). With `COC(=O)c1ccc(CNC(=O)c2ccc3c(c2)OCO3)cc1` the inhibition was 55.5% (active). With `CCn1c(SCC(=O)Nc2ccc(I)cc2)nnc1-c1ccco1` the inhibition was 10.3%. Compound `Cc1cc(=O)[nH]c(Nc2nc(C)c3cc(C)c(C)cc3n2)n1` has an inhibition of -34.5%. With `N#CC(C#N)=NNc1ccc(SC(F)F)cc1` the inhibition was 82.4% (active). With `O=C(c1c(F)c(F)cc(F)c1F)N1CCC(Cc2ccc(C(F)(F)F)cc2)CC1` the inhibition was 71.6% (active). For `Cc1ccc(NC(=O)CCn2nc3ccccn3c2=O)cc1F`, the inhibition was 57.8% (active). `CC(C)(C)n1ncc(NCC2CCCc3ccccc32)c(Cl)c1=O` (configuration not stated) showed an inhibition of 22.4%. `O=c1[nH]c(=S)[nH]c2sccc12` showed an inhibition of -6.61%. In the case of `CCCS(=O)(=O)N1CC=C(c2c[nH]c3cc(F)ccc23)CC1`, the inhibition is reported as 88.2% (active). `Nc1c(C(=O)c2ccc(Br)s2)oc2ccccc12` showed an inhibition of 43.5%. Compound `NS(=O)(=O)c1ccc2c(c1)CCN2Cc1cc(F)cc2c1OCOC2` has an inhibition of 3.61%. For `Nc1c(C=C2C=C([N+](=O)[O-])C=C(Br)C2=O)c(=O)nc2sc(-c3ccccc3)nn12`, the inhibition was 45.7%.
